The values that follow come from PubChem BioAssay (EPA / NIEHS).

Assay [1] concerns the target Peroxisome proliferator-activated receptor gamma (Homo sapiens) (UniProt P37231). The assay can be described thus: OT_PPARg_PPARgSRC1_1440: Odyssey Thera (OT) 24-hour Protein-Complementation Assay for Peroxisome Proliferator-activated Receptor Gamma/ SRC-1 Co-activator (AID 2283388).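 Also: nuclear to cytoplasmic ratio of reconstituted Venus YFP fluorescence in fixed imaged cells.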 Summed up:
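Readout: nuclear-to-cytoplasmic 488 nm fluorescence ratio, ≥350 cells per image, 8 images per well, after 24 h compound exposure of HEK293T expressing PPARg/SRC-1 split-YFP fusions. Activity fitted in positive direction against DMSO.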

Assay [2] is described as follows: ATG_XTT_Cytotoxicity: Cytotoxicity Assessment in the Attagene TRANS-FACTORIAL HepG2 Assay (AID 2283584). The method in brief:
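XTT readout of cell number in transfected HepG2 cells, 24 h post-dosing; DMSO serves as negative control and baseline, with activity taken as loss of viability signal.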

A short description of assay [3]: CEETOX_H295R_OHPREG: CeeTox H295R High-throughput Steroidogenesis Assay for OH-Pregnenolone (OHPREG) (AID 2283434; active = hit-call score of the fitted dose curve at least 0.9, where 1 is the maximum; inactive = score below 0.9). Conditions: actives raise or lower the signal. The method in brief: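 Human adrenal H295R cells were prestimulated 48 h with 10 uM forskolin, then exposed 48 h to chemical in 0.1% DMSO. Medium 17alpha-hydroxypregnenolone was quantified by HPLC-MS/MS after MTBE extraction; bidirectional fitting versus DMSO baseline.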

Assay [4] is described as follows: CEETOX_H295R_ESTRADIOL: CeeTox H295R High-throughput Steroidogenesis Assay for Estradiol (AID 2283440; active = hit-call score of the fitted dose curve at least 0.9, where 1 is the maximum; inactive = score below 0.9;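 also: estradiol secreted into medium quantified by LC-MS/MS after dansyl derivatisation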). Conditions: actives raise or lower the signal. Summed up:
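H295R, 48 h forskolin (10 uM) prestim → 48 h compound, 0.1% DMSO final. Estradiol in medium: MTBE extraction, dansyl chloride derivatization, LC-MS/MS. Fit bidirectional vs DMSO baseline; MTT viability in same wells.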

A short description of assay [5]: CEETOX_H295R_ESTRONE: CeeTox H295R High-throughput Steroidogenesis Assay for Estrone (AID 2283441; active = hit-call score of the fitted dose curve at least 0.9, where 1 is the maximum; inactive = score below 0.9;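 also: estrone secreted into medium measured by LC-MS/MS after dansyl derivatization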). Conditions: actives raise or lower the signal. Summed up: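 H295R cells prestimulated 48 h with 10 uM forskolin, then exposed 48 h to chemicals in 0.1% DMSO final; estrone in medium extracted with MTBE, dansyl-derivatized, quantified by HPLC-MS/MS; bidirectional fitting versus DMSO, viability by MTT.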

A short description of assay [6]: TOX21_p53_BLA_p2_viability: Viability Assessment in the Tox21 HCT-116 p53 Agonism Beta-lactamase Assay, Phase 2 (AID 2283591).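 Also: compound exposure lasted 16 h at 37 °C; actives lower the ATP signal meaning cytotoxicity.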 Summed up: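 HCT-116 p53-bla cells (4000/well) rested 5 h at 37C, then received compounds in DMSO (217-fold dilution) for 16 h at 37C, 5% CO2. After the CCF4 read, CellTiter-Glo was added; ATP luminescence was read after 30 min at room temperature.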

In assay [7] the target is Cellular tumor antigen p53 (Homo sapiens) (UniProt P04637). The assay can be described thus: TOX21_p53_BLA_p2_ratio: Tox21 HCT-116 p53 Agonism Beta-lactamase Assay, Ratio, Phase 2 (AID 2283592). The method in brief:
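In this cell-based reporter format, HCT116 cells were dosed with chemicals delivered from DMSO by 217-fold dilution and incubated 16 h at 37C. Emission at 460 and 530 nm after 2 h CCF4-AM loading provided the ratio, fitted upward versus DMSO.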

The nature of assay [8]: TOX21_p53_BLA_p4_viability: Viability Assessment in the Tox21 HCT-116 p53 Agonism Beta-lactamase Assay, Phase 4 (AID 2283597).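 Also: hits lower the luminescence signal meaning cytotoxicity.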 Summed up: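 We seeded HCT116 p53 reporter cells at 4000/well and waited 5 h. We then added compounds in DMSO at a 217-fold dilution and incubated for 16 h. Viability was read as CellTiter-Glo luminescence after 30 min at RT.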
The target in assay [9] is Cellular tumor antigen p53 (Homo sapiens) (UniProt P04637). The assay can be described thus: TOX21_p53_BLA_p5_ratio: Tox21 HCT-116 p53 Agonism Beta-lactamase Assay, Ratio, Phase 5 (AID 2283599). Summed up: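 HCT-116 cells carrying a p53-inducible beta-lactamase reporter were seeded at 4000 cells/well and dosed after 5 h with compound in DMSO (217-fold dilution). After 16 h at 37C, CCF4-AM substrate was added for 2 h, and the 460/530 nm emission ratio was scored as gain-of-signal versus DMSO.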

For assay [10] the target is unchanged. The assay can be described thus: TOX21_p53_BLA_p4_ratio: Tox21 HCT-116 p53 Agonism Beta-lactamase Assay, Ratio, Phase 4 (AID 2283601). Summed up: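 HCT116 cells carrying an inducible beta-lactamase reporter were plated at 4000 cells/well, rested 5 h, then exposed to compounds in DMSO (217-fold dilution) for 16 h at 37C. CCF4-AM substrate was loaded 2 h at room temperature; 460/530 nm emission ratio scored gain-of-signal versus DMSO.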

Assay [11] is described as follows: TOX21_p53_BLA_p3_viability: Viability Assessment in the Tox21 HCT-116 p53 Agonism Beta-lactamase Assay, Phase 3 (AID 2283593).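 Also: cells exposed to compound for 16 h before reading.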 Summed up:
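HCT-116 cells (4000/well) rested 5 h at 37C, then got DMSO compounds by pin tool (217-fold dilution) for 16 h at 37C, 5% CO2. After the bla read, CellTiter-Glo was added and luminescence read at 30 min, room temperature.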

For assay [12], the target named is Cellular tumor antigen p53 (Homo sapiens) (UniProt P04637). The assay can be described thus: TOX21_p53_BLA_p3_ratio: Tox21 HCT-116 p53 Agonism Beta-lactamase Assay, Ratio, Phase 3 (AID 2283596). Summed up: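 HCT116 p53-bla cells (4000/well) given compound in DMSO (217-fold dilution) after 5 h, incubated 16 h at 37C. CCF4-AM substrate 2 h at room temperature; 460/530 nm emission ratio, gain fitted against DMSO.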

The nature of assay [13]: TOX21_p53_BLA_p5_viability: Viability Assessment in the Tox21 HCT-116 p53 Agonism Beta-lactamase Assay, Phase 5 (AID 2283600). Summed up: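 Compounds, pinned from DMSO at 217-fold dilution, were left on the cells for 16 h. The viability endpoint was ATP content measured by CellTiter-Glo luminescence, where falling signal reflects cytotoxicity.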
A short description of assay [14]: CEETOX_H295R_11DCORT: CeeTox H295R High-throughput Steroidogenesis Assay for 11-Deoxycortisol (11DCORT) (AID 2283432; active = hit-call score of the fitted dose curve at least 0.9, where 1 is the maximum; inactive = score below 0.9). Conditions: actives raise or lower the signal. Summed up:
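Human adrenal H295R cells were prestimulated with 10 uM forskolin for 48 h, then exposed to test chemical (0.1% DMSO final) for 48 h. Medium 11-deoxycortisol was quantified by MTBE extraction and HPLC-MS/MS; bidirectional fitting relative to DMSO.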

A short description of assay [15]: CEETOX_H295R_CORTIC: CeeTox H295R High-throughput Steroidogenesis Assay for Corticosterone (CORTIC) (AID 2283437; active = hit-call score of the fitted dose curve at least 0.9, where 1 is the maximum; inactive = score below 0.9;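 also: corticosterone secreted into medium quantified by mass spectrometry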). Conditions: actives raise or lower the signal. Summed up:
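H295R cells were prestimulated 48 h with 10 uM forskolin, then exposed 48 h to test chemical in 0.1% DMSO. Medium corticosterone was MTBE-extracted and quantified by HPLC-MS/MS; bidirectional fit versus DMSO baseline.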

A short description of assay [16]: CEETOX_H295R_CORTISOL: CeeTox H295R High-throughput Steroidogenesis Assay for Cortisol (AID 2283438; active = hit-call score of the fitted dose curve at least 0.9, where 1 is the maximum; inactive = score below 0.9;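 also: cortisol secreted into medium quantified by LC-MS/MS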). Conditions: actives raise or lower the signal. Summed up: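 Forskolin 10 uM 48 h prestim → test cmpd in DMSO (0.1% final) 48 h → medium MTBE-extracted → LC-MS/MS cortisol vs 7-pt std curve. Gain/loss of signal fitted vs DMSO. MTT viability in same wells.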
The nature of assay [17]: CEETOX_H295R_DOC: CeeTox H295R High-throughput Steroidogenesis Assay for DOC (AID 2283439; active = hit-call score of the fitted dose curve at least 0.9, where 1 is the maximum; inactive = score below 0.9). Conditions: actives raise or lower the signal. Summed up: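 Readout: 11-deoxycorticosterone in culture medium by reverse-phase C18 HPLC with ESI+ tandem MS after MTBE extraction. Cells: H295R, forskolin-primed (10 uM, 48 h), chemical-treated 48 h; DMSO 0.1% final. Activity fitted bidirectionally versus DMSO.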

The nature of assay [18]: CCTE_Simmons_CellTiterGLO_HEK293T: Viability Assessment in CCTE's Assays for Thyroperoxidase (TPO) Inhibition, Simmons Lab (AID 2283665). Summed up:
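HEK293T, 10 000 cells/well, DMEM + 1% FBS; 8-pt titration 5 nM–87.5 uM [final], 0.5% DMSO; 24 hr, 37C, 5% CO2; CellTiter-Glo luminescence; n=3 biological replicates.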

Structures are written as SMILES. Values joined by “and” are separate entries in the source; they are usually repeats but may differ in a detail not shown here. Equal entries are not always repeated. Records with an inconclusive call do not appear. Active and inactive are the calls of the source. The calls were made as follows, unless noted: active = hit-call score of the fitted dose curve at least 0.9, where 1 is the maximum; inconclusive = response in the unintended direction; inactive = score below 0.9.

Sequence of Peroxisome proliferator-activated receptor gamma (Homo sapiens) (P37231 whole entry, looked up, the tested form may be a part): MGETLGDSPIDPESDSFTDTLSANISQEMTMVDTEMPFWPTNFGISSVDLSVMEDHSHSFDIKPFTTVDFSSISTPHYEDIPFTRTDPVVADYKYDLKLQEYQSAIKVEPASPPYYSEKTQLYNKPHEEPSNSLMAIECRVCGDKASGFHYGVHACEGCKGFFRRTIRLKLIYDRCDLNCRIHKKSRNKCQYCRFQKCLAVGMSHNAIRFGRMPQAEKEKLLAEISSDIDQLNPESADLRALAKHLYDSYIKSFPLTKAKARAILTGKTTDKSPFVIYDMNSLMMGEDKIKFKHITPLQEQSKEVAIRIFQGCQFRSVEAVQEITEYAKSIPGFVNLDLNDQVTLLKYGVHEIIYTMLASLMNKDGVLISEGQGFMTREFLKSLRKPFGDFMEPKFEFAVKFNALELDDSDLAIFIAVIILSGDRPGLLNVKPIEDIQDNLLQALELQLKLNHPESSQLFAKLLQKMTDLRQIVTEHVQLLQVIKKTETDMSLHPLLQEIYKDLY
Sequence of Cellular tumor antigen p53 (Homo sapiens) (P04637 whole entry, looked up): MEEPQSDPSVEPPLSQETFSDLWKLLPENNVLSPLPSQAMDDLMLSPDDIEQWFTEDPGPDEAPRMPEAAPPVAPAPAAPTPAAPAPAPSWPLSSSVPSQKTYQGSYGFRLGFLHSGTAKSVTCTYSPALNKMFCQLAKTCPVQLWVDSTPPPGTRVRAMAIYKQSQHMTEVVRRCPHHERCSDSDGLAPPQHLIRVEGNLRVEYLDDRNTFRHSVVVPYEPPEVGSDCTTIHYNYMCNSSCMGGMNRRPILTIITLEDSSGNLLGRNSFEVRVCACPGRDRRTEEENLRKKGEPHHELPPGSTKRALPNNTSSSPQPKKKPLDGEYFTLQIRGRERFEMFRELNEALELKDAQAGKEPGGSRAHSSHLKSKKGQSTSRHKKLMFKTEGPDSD

Regarding `O=C(O)CCCC[C@@H]1SC[C@@H]2NC(=O)N[C@@H]21`, the compound was classed as inactive in assay [1] and in assay [2].

In the case of `COC(=O)c1c(C)cc(O)c(C)c1O`, the result in assay [1], in assay [3], in assay [4], in assay [5], in [2] and in assay [6] was inactive. Besides, the result in [7], in assay [8], in assay [9] and in assay [10] was inactive.

`CCCCCCCCCCOS(=O)(=O)O`: the result in [1], in [2], in assay [6], in assay [7], in assay [11] and in [8] was inactive. Besides, in assay [9], the result was inactive.

Turning to `O=C1CCCC1`, the outcome in assay [1], in [2], in [6], in [7], in [12] and in assay [8] was inactive. The outcome in assay [9], in assay [13] and in assay [10] was inactive.

Regarding `Cc1ccc(C(C)c2ccc(C)c(C)c2)cc1C`, the compound was called inactive in assay [1], in assay [14], in assay [15], in [16], in assay [17] and in assay [4]. The compound was classed as inactive in assay [5], in assay [2], in [7], in [12], in [9] and in [10]. In addition, the AC50 in [3] is 42.5 µM (active).

On to `C=C1C2CCC(C2)C1(C)C` (stereo unspecified), for which the compound was classed as inactive in assay [1], in assay [2], in assay [6], in assay [7], in assay [11] and in assay [12]. Further, the compound was classed as inactive in assay [8], in assay [9], in assay [13] and in [10].

On to `CN(C)c1ccc(C(=N)c2ccc(N(C)C)cc2)cc1`, for which the AC50 in assay [1] is 28.7 µM (active); in assay [3], 3.27 µM (active); in assay [7], 896 nM (active) and 2.2 µM (active); in assay [12] it was 13.2 µM (active) and 6.84 µM (active); in assay [9], 2.63 µM (active) and 2.56 µM (active); in assay [10], 936 nM (active) and 1.49 µM (active). Also, the compound was classed as inactive in [14], in assay [15], in assay [17], in assay [4], in [5] and in assay [2]. Also, the call in [6], in assay [11], in assay [8] and in assay [18] was inactive.

Consider `CC(CC=O)CCCC(C)(C)O` (stereo unspecified), for which the result in assay [1] and in [2] was inactive.

With `C=CC(=O)NC(C)(C)CS(=O)(=O)O`, the result in assay [1], in [2], in assay [6], in [7], in assay [11] and in assay [12] was inactive. The outcome in [8], in assay [9], in assay [13] and in assay [10] was inactive.

Regarding `O=C1C(N(CO)C(=O)NCO)N(CO)C(=O)N1CO` (stereo unspecified), the result in assay [1], in assay [2], in [6], in [7], in [11] and in [12] was inactive. Further, in assay [13], the outcome was inactive.

Turning to `O=c1cc(-c2ccccc2)oc2ccccc12`, the outcome in assay [1] and in assay [2] was inactive.

`NC(CO)(CO)CO`: the result in [1], in assay [2], in assay [6], in assay [7], in [8] and in assay [9] was inactive. Further, the call in [13] and in assay [10] was inactive.

Consider `CCCCCCCC/C=C\CCCCCCCC(=O)OCCO`, for which the result in assay [1] and in [2] was inactive.

In the case of `CC(C)C1=CC2=CC[C@@H]3[C@](C)(CCC[C@@]3(C)C(=O)O)[C@H]2CC1`, the compound was called inactive in assay [1], in assay [2], in assay [7], in assay [12], in assay [8] and in [9]. For the same compound, the compound was classed as inactive in assay [13]. Further, the AC50 in assay [6] was 58.9 µM (active).

As a reminder, the AC50 is the concentration at which the activity in the assay is half-maximal.
